Assay outcomes (PubChem BioAssay)
A selection: hits, their analogues and other compounds. The true share with any hit is near 1.8%.
CIT2-GFP yeast = modulators of CIT2-GFP expression in yeast, primary screen, S. cerevisiae, GFP fusion, multiplex flow cytometry, MLPCN library; 320,000 tested, 0.065% active; S. cerevisiae CIT2-GFP strain, 3 h; 100 means same as DMSO wells; GFP response vs DMSO, % at 10 µM; AID 2029, 2009;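 active means GFP response relative to DMSO above a set limit, near the screen mean plus 3 SD, cut at about 150% in these data; inconclusive means Fewer than 70 cells measured for a yeast strain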;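 further: ratio of well median GFP fluorescence to mean of DMSO wells on the plate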
AGP1-GFP MLPCN = modulators of AGP1-GFP expression in yeast TOR pathway, primary screen, cell-based, multiplex flow cytometry, S. cerevisiae, MLPCN library; 320,000 tested, 0.02% active; GFP response vs DMSO, % at 10 µM; 3 h; GFP as percent of DMSO wells; AID 2066, 2009;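 active means GFP response relative to DMSO above a set limit, near screen average plus 3 SD, cut at about 150% in these data; inconclusive means fewer than 70 cells counted for the yeast strain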;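 further: median GFP channel fluorescence of the gated AGP1 strain per well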
MEP2-GFP yeast = modulators of MEP2-GFP levels in yeast, primary screen, S. cerevisiae, multiplex flow cytometry, MLPCN library; AID 2016, 2009; GFP response vs DMSO, % at 10 µM; S. cerevisiae MEP2-GFP strain, 3 h; 100% = DMSO control level; 330,000 tested, 0.51% active;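 active means GFP response versus DMSO above a set limit, roughly screen mean plus 3 SD, cut at about 180% in these data; inconclusive means fewer than 70 cells counted for a yeast strain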;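 further: median GFP fluorescence of the barcode-gated MEP2-GFP cells per well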
Myeloid diff 2 = induction of myeloid progenitor differentiation, primary screen, cell-based, flow cytometry, MLPCN library; ER-HoxA9 myeloid progenitors, lysozyme-GFP differentiation; calls only at 10 µM; 360,000 tested, 1% active; AID 624256, 2012;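 active means normalized GFP-positive differentiation at or above the plate's own cutoff, the solvent-only control mean plus 3 SD; inconclusive means no clear call, values can overlap the other calls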;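 further: cells exposed to compound for four days before flow analysis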
RPL19A-GFP yeast = RPL19A-GFP expression modulators in yeast, primary screen, cell-based, S. cerevisiae, multiplex flow cytometry, MLPCN. 330,000 tested, 0.3% active. S. cerevisiae RPL19A-GFP strain, 3 h; active compounds read low. percent response vs DMSO, % at 10 µM;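 active means percent response vs DMSO below 50%; inconclusive means fewer than 70 events counted for the yeast strain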;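 further: median channel GFP fluorescence of the barcoded RPL19A-GFP strain; ratio of sample median GFP to plate DMSO average so 100% = DMSO; lower means less RPL19A-GFP as with rapamycin TOR inhibition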
LAP4 TOR yeast = modulators of LAP4-GFP expression in yeast, primary screen, S. cerevisiae, multiplex flow cytometry, MLPCN library. 3 h; median GFP as percent of DMSO wells. GFP response vs DMSO, % at 10 µM. 320,000 tested, 0.34% active. AID 2023, 2009;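 active means GFP response vs DMSO above a set limit, about the screen mean plus 3 SD, cut at about 150% in these data; inconclusive means under 70 cell events counted for the yeast strain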
LAP4-GFP pick2 = LAP4-GFP expression modulators in yeast, confirmation, cell-based, second cherry pick, flow cytometry. GFP response vs DMSO, % at 10 µM. S. cerevisiae LAP4-GFP strain, 3 h. AID 2621, 2010. shares compounds with LAP4 TOR yeast. 590 tested, 20% active;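 active means GFP signal as percent of the solvent control above about 150%, meaning raised reporter expression, limit read from the data; inconclusive means fewer than 70 cells counted in the well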;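 further: ratio of well median GFP fluorescence to plate DMSO mean so 100% = DMSO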
MEP2 cherry2 = modulators of MEP2-GFP levels in yeast, confirmation, S. cerevisiae, flow cytometry GFP, second cherry picks; 590 tested, 10% active; shares compounds with LAP4 TOR yeast; GFP response vs DMSO, % at 10 µM; S. cerevisiae MEP2-GFP strain, 3 h;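 active means GFP signal above 150% of the solvent control wells, that is a rise of more than half; inconclusive means fewer than 70 yeast cells counted in the well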;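 further: median channel GFP fluorescence of all gated yeast cells per well; ratio of median GFP to plate DMSO average so 100% = DMSO level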
RPL19A-GFP pick2 = RPL19A-GFP modulators in TOR pathway yeast, confirmation, cell-based, S. cerevisiae, flow cytometry, second cherry pick; shares compounds with LAP4 TOR yeast; S. cerevisiae RPL19A-GFP strain, 3 h; active compounds read low; 100% means same as DMSO wells; GFP response vs DMSO, % at 10 µM; 590 tested, 3% active;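 active means under 65% GFP response relative to DMSO; inconclusive means yeast strain with under 70 measured events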;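 further: median GFP channel fluorescence per well over the all cells gate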
CIT2 GFP CP2 = modulators of CIT2-GFP expression in yeast, confirmation, flow cytometry, second cherry pick, single plex; AID 2624, 2010; shares compounds with LAP4 TOR yeast; 590 tested, 8% active; S. cerevisiae CIT2-GFP strain, 3 h; DMSO control wells read 100%; GFP response vs DMSO, % at 10 µM;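 active means GFP response vs DMSO above about 150%, limit read from the data; inconclusive means fewer than 70 events counted for a yeast strain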;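 further: median green fluorescence per well over all gated yeast cells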
AGP1-GFP pick2 = AGP1-GFP expression modulators, hit retest, confirmation, cell-based, flow cytometry, S. cerevisiae, cherry pick set 2 | S. cerevisiae AGP1-GFP strain, 3 h | percent response vs DMSO, % at 10 µM | 590 tested, under 10 active | shares compounds with LAP4 TOR yeast;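 active means over 150 percent of DMSO response; inconclusive means yeast strain measured with under 70 events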;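 further: median GFP channel fluorescence over all cells without mother daughter split; sample median GFP divided by mean DMSO control so 100% equals DMSO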
Yeast autofluor = compound autofluorescence in yeast s288c, dose response, artefact control for yeast TOR pathway GFP screen, s288c strain; shares compounds with LAP4 TOR yeast; S. cerevisiae s288c, 520 nm autofluorescence, flow cytometry, 3 h; active compounds read high; zero means same as solvent-only cells; fluorescence change (kMESF span) at 33 µM; 610 tested, under 10 active;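 active means fluorescence span over the dose series, or activity score, above about 33, limit read from the data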
Yeast autofl DR = autofluorescence of compounds in yeast s288c, dose response, artefact control for yeast TOR pathway GFP screen, primary hits, KU SAR, s288c parental; S. cerevisiae s288c parental, compound autofluorescence, flow cytometry, 3 h; shares compounds with LAP4 TOR yeast; 110 tested, under 10 active; AID 488829, 2010; fluorescence change (span) at 33 µM;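 active means fluorescence change span, or the activity score built from it, above 25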
TORC1 bypass gr = wild-type yeast growth inhibition sparing TORC1 bypass cells, mechanism study for yeast TOR pathway GFP screen, BY4741 wild type, TORC1 bypass strain | shares compounds with LAP4 TOR yeast | S. cerevisiae BY4741 spot growth rating, 48-72 h; active compounds read low | growth rating (0-3) at 30 µM | 120 tested, under 10 active | AID 504456, 2011;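 active means growth rating at most 1 for wild type yeast while the TORC1 bypass strain still grows fully, rated 3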
Numbers without * were called inactive; i = inactive; ? = inconclusive; / = not tested or not shown; + = active, no number.

SMILES	CIT2-GFP yeast	AGP1-GFP MLPCN	MEP2-GFP yeast	Myeloid diff 2	RPL19A-GFP yeast	LAP4 TOR yeast	LAP4-GFP pick2	MEP2 cherry2	RPL19A-GFP pick2	CIT2 GFP CP2	AGP1-GFP pick2	Yeast autofluor	others
Cc1cc(C)cc(N(C(=O)Cc2cccs2)C(C(=O)NC2CCCC2)c2ccc(C)o2)c1 (stereo unspecified)	102	94	99	i	99	95	/	/	/	/	/	/
CC1(C)Cc2c(sc(NC(=O)c3ccc4c(c3)OCCO4)c2C(N)=O)C(C)(C)N1	153*	107	117	i	96	95	97	101	99	108	99	/
O=C(Nc1cccc(F)c1)c1ccc(-c2ccccc2Cl)o1	93	96	102	i	108	115	/	/	/	/	/	/
O=C(Nc1ccccc1-c1nc2ccccc2[nH]1)c1ccc(S(=O)(=O)N2CCCCC2)cc1	/	/	/	i	/	/	/	/	/	/	/	/
COc1ccc(C)c(-n2c(=O)n(Cc3ccccc3)c(=O)c3[nH]cnc32)c1	103	104	99	i	97	105	/	/	/	/	/	/
CCNC(=S)NNC(=O)Cn1c(=O)c2c(ncn2CCOC)n(Cc2ccccc2)c1=O	81	97	221*	i	85	179*	99	108	101	102	100	/
O=C(c1ccncc1)N1CCN(C(=O)c2ccco2)CC1	99	104	100	i	104	103	/	/	/	/	/	/
Cc1cccnc1Nc1nc(-c2ccccn2)cs1	67	63	103	?	62	104	165*	155*	98	115	88	2
CC(C)(C)C(=O)NC(=S)NNC(=O)c1sc2ccccc2c1Cl	95	101	118	i	82	233*	/	/	/	/	/	0
CCOC(=O)Cn1cc(C#N)c2ccccc21	109	107	100	i	99	110	/	/	/	/	/	/
Nc1ccc(Br)c2c1C(=O)c1ccccc1C2=O	128	71	134	/	62	143	156*	113	80	126	94	0.1
O=C1C2C3C=CC(C3)C2C(=O)N1/N=C/c1cc(Br)cc([N+](=O)[O-])c1O (stereo unspecified)	91	85	105	/	93	180*	142	123	96	126	95	/
CCN(CC)c1ccc2cc(-c3nc(-c4ccc(OC)cc4)cs3)c(=O)oc2c1	204*	94	221*	/	119	160*	/	/	/	/	/	7.5
CCOC(=O)Cn1cnc2c(nnn2-c2cccc(OC)c2)c1=O	105	96	101	i	98	93	/	/	/	/	/	/
CCn1cc(/C=C/C(=O)Nc2c(C)nn(Cc3ccccc3)c2C)cn1	99	95	100	i	100	86	/	/	/	/	/	/
CCN(CC(=O)NC(C)(C)C)C(=O)COc1c(Cl)cc(Cl)c2ccc(C)nc12	81	86	97	i	87	227*	/	/	/	/	/	1
O=C(O)c1ccc(COc2ccccc2C=C2C(=O)c3ccccc3C2=O)cc1	90	93	101	+	102	104	110	110	101	108	97	0
CNc1nc(N)c([N+](=O)[O-])c(Nc2cccc(Cl)c2)n1	121	96	109	i	93	114	/	/	/	/	/	/	Yeast autofl DR=0.36;TORC1 bypass gr=3
Cc1cccc(Nc2nc(-c3ccccn3)cs2)n1	80	68	99	i	68	173*	/	/	/	/	/	1
C=CCn1c(SCC(=O)Nc2ccc(F)cc2)nnc1-c1cnccn1	114	105	110	i	108	99	/	/	/	/	/	/
O=C1c2cccc3c([N+](=O)[O-])ccc(c23)C(=O)N1CCc1ccccn1	123	88	167	?	96	152*	/	/	/	/	/	12
Cc1ccc(/C(N)=N/OC(=O)c2ccc(F)cc2)cc1	170*	58	97	i	96	142	/	/	/	/	/	0.3
CS(=O)(=O)c1sc(C#N)c2c1C(=O)CC(c1ccccc1)C2 (stereo unspecified)	82	95	99	?	89	209*	/	/	/	/	/	0.92
COc1ccccc1CN(Cc1nc2ccccc2c(=O)[nH]1)S(=O)(=O)c1ccc(C)cc1	93	98	97	i	94	92	/	/	/	/	/	/
CCCNC(=O)c1ccc(N2CCC3(CC2)CC(c2ccccc2)=NO3)c(NC(=O)c2ccc(Br)cc2)c1	83	94	96	i	105	112	/	/	/	/	/	/
CC(=O)N[C@@H](C)C(=O)N1CCN(S(=O)(=O)c2ccc(Cl)cc2)CC1	98	103	102	i	99	97	/	/	/	/	/	/
COc1cc(/C=C2/C(=N)N3C(=NC2=O)SN=C3S(C)(=O)=O)ccc1OS(=O)(=O)c1ccccc1	88	22	115	/	53	80	/	/	/	/	/	/
